Source: PubChem
CYP2C9 act – human CYP2C9 activators, primary screen, biochemical, luminescence | Cytochrome P450 2C9 (Homo sapiens), P11712 | recombinant CYP2C9, luciferin-H conversion; hits give high values; factor 1 = untreated enzyme, 0 = blocked | activation factor at 5 µM | actives 1.4% (n = 96,000) | AID 1024, 2008;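 active = activation factor of 2 or more for CYP2C9 at a 5 µM dose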;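 note: 0 = sulfaphenazole-blocked wells and 1 = vehicle-only wells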
Target sequence (P11712 whole entry, looked up): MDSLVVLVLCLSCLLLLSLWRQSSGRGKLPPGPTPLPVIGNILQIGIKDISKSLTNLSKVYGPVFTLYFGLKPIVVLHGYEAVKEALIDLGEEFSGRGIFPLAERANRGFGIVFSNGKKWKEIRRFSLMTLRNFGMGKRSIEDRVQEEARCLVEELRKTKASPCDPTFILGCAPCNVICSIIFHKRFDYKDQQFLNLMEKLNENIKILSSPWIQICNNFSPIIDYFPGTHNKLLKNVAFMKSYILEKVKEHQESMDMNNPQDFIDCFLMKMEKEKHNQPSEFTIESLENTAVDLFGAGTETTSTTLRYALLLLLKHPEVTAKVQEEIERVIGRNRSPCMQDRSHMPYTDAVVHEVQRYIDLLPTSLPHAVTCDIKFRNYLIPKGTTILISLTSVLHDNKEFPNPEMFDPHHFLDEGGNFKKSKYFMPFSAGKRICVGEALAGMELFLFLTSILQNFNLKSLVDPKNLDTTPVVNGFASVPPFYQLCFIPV
Cav32 inh – Cav3.2 calcium influx blockers – cell-based, Fluo-4 calcium fluorescence, FDSS, MLSMR library, primary screen. B-score at 10 µM. AID 449739, 2010. Cav3.2-expressing cells; hits give low values. actives 4% (n = 100,000). Voltage-dependent T-type calcium channel subunit alpha-1H (Homo sapiens), O95180;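 active = single-dose well whose peak fluorescence ratio is a statistical outlier from its plate by either plate-standardised score or position-corrected B-score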
CYP2C19 inh – blockers of cytochrome P450 2C19 activity – biochemical, luminescence, ADME assay, primary screen | actives 21% (n = 96,000) | inhibition, % at 5 µM | P33261 | CYP2C19 Supersomes, luciferin-H EGE luminescence, 30 min;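 active = CYP2C19 inhibition above a set limit at 5 µM in the primary screen, cut at about 50% in these data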;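 note: plate controls were negative control wells for no effect and 2.5 mM tranylcypromine positive control for full effect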
CYP2C19 act – human CYP2C19 activators, primary screen, biochemical, luminescence; activation factor at 5 µM; AID 1025, 2008; 96,000 tested, under 10 active; recombinant CYP2C19, luciferin-H EGE luminescence; hits give high values; 0 = fully inhibited enzyme, 1 = untreated enzyme;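 active = activation factor of at least 2 at 5 µM in the primary screen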;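 note: 0 = wells with 2.5 mM tranylcypromine and 1 = vehicle-only wells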
CYP2C9 inh – blockers of cytochrome P450 2C9 activity – biochemical, luminescence, ADME assay, primary screen. inhibition, % at 5 µM. actives 20% (n = 96,000). CYP2C9 Supersomes, luciferin-H conversion. AID 777, 2007;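 active = blocking of liver enzyme CYP2C9 beyond about 50% at 5 µM, limit read from the data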
Numbers without * were called inactive; x = no result shown. An excerpt weighted towards active compounds, which were near 27% of everything screened.

SMILES	CYP2C9 act	Cav32 inh	CYP2C19 inh	CYP2C19 act	CYP2C9 inh
O=c1c2ccccc2sn1-c1ccc(S(=O)(=O)N2CCCC2)cc1	0.2	-0.062	15	0.9	75*
O=C(CSc1nnnn1-c1ccccc1)CC(=O)Nc1ccc(Cl)cc1	2.4*	x	14	0.9	-140
Cc1cc(C)c(C)c(S(=O)(=O)N2CCN(CC(=O)NC(=O)NCc3ccccc3)CC2)c1C	1.3	0.026	-4	1	-30
COC(=O)c1cc2sc(Cl)cc2n1CC(=O)N1CCCc2ccccc21	0.3	-2.7	83*	0.2	73*
Cc1onc(-c2ccccc2)c1C(=O)Nc1sc2c(c1C(N)=O)CCC2	0.6	-0.31	48	0.5	43
CCOC(=O)CSC1=C(C#N)C(c2ccc(F)cc2)C(C(C)=O)=C(C)N1 (stereo unspecified)	0.5	2.8	42	0.6	51*
C=CCN1C(=O)N(/C=C/C)c2cccc3cccc1c23	0.8	-5*	18	0.8	18
COc1ccc(S(=O)(=O)N2CCN(c3ccc4nnc(-c5ccccc5)n4n3)CC2)cc1	0.1	1.9	76*	0.2	87*
O=C(Cn1nnc(-c2ccc(S(=O)(=O)N3CCCC3)cc2)n1)NCC1CCCO1 (stereo unspecified)	0.3	0.87	26	0.7	70*
Cc1ccc(NC(=O)CN2CCCCCC2)c(Br)c1	0.9	0.54	80*	0.2	14
COc1cc(C(=O)N2CCCc3ccccc32)cc(OC)c1OC	x	1.1	x	x	x
Cc1nc2c(Cl)cccc2[nH]1	1	0.6	3	1	3
Cc1cc2cc(C)c3nnc(SCC(=O)N4CCc5ccccc54)n3c2cc1C	1	-0.0047	-6	1.1	-3
CC(=O)Nc1c(NCC(C)C)c2ccccc2oc1=O	x	-1.1	x	x	x
CC(=O)Nc1ccc(S(=O)(=O)NCCSCc2c(Cl)cccc2Cl)cc1	0.2	-5.1*	73*	0.3	77*
O=C(c1ccco1)N(CCC(c1ccccc1)c1ccco1)Cc1ccco1 (stereo unspecified)	0.6	-12*	11	0.9	37
CC1=C(n2ccnc2)CCC1=O	x	-0.73	x	x	x
COc1ccc(NC(=O)Cc2nnc(SCC(=O)Nc3cc(C)ccc3OC)n2C)cc1	1.2	x	95*	0.1	-16
CCOC(=O)N1CCN(CCC(=O)Nc2ccc(Br)cc2)CC1	0.1	0.12	92*	0.1	95*
COc1ccc(Oc2c(-c3ccc(O)cc3O)n[nH]c2C)cc1	0	-8.8*	100*	0	100*
O=C(Nc1ccc2oc(=O)ccc2c1)c1cccnc1	x	0.31	x	x	x
CCOC(=O)c1ccccc1NC(=O)CSc1nc(N)cc(N)n1	x	-0.82	x	x	x
CCCCNc1oc(-c2ccc(OC)cc2)nc1S(=O)(=O)c1ccccc1	0.8	-0.28	54*	0.5	18
O=C(CC1CCCC1)Nc1ccc2c(c1)CCC2	0.8	0.36	66*	0.3	19
CCOC(=O)C1=C(C)N(C)C(C)=C(C(=O)OCC)C1c1ccccc1	x	-2.1	x	x	x
COc1ccc(Cl)c(Cn2c(NCCCO)nc3c2c(=O)n(C)c(=O)n3C)c1	0.9	1.9	2	1	7
CC1(OC(=O)c2ccco2)C(=O)C=C2C=C(C3CC3)OC=C2C1=O (stereo unspecified)	x	-0.13	x	x	x
Cc1ccc(N2C(=O)N(CC(=O)N(C)Cc3ccccc3)C(=O)C2C)cc1 (stereo unspecified)	1.1	0.14	6	0.9	-5
COc1ccc(CCNC(=O)CN2C(=O)c3ccccc3S2(=O)=O)cc1	x	0.34	x	x	x
CC(=O)C1=C(c2ccccc2)NC(=O)NC1c1ccccc1OCC#N (stereo unspecified)	1.1	0.16	-5	1	-9
